The full list was thinned out, with hits kept by preference.
14-3-3g Raf = modulators of human 14-3-3 gamma - Raf peptide interaction; hit rate 0.19% among 160,000; FP, 14-3-3gamma / TMR-pS259-Raf peptide binding; inhibition, % at 40 µM; in the data active means inhibition above about 30%;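 further: 0% = protein plus tracer without compound and 100% = blank with tracer alone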
Target sequence (P61981 whole entry, looked up): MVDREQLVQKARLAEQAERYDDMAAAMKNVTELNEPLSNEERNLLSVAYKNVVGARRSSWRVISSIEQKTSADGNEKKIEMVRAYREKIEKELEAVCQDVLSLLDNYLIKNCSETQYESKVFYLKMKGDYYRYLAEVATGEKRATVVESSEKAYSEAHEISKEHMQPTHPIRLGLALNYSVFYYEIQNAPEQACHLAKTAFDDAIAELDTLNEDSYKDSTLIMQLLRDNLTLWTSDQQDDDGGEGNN
* = called active by the depositor; ! = not confirmed by another sample.

SMILES	14-3-3g Raf
Cc1ccc(C2C=C(c3cccs3)Nc3nnnn32)cc1 (stereo unspecified)	37*
CCN1CCN(S(=O)(=O)c2ccc3oc(C(=O)O)c(C)c3c2)CC1	2
O=C(O)CCn1nc(-c2ccc(Cl)cc2)ccc1=O	-16
COc1ccc(-c2nc3ccccc3c(C(=O)Nc3ccc(Br)cc3)c2C)cc1	-41
CC(=O)[C@]1(O)Cc2c(O)c3c(c(O)c2[C@@H](O[C@H]2C[C@H](N)[C@H](O)[C@H](C)O2)C1)C(=O)c1ccccc1C3=O	117*
O=[N+]([O-])c1ccc(N2CCCC2)c(S(=O)(=O)N2CCOCC2)c1	-5
O=C(CCN1C(=O)c2ccccc2C1=O)NCc1ccncc1	-1
O=C(CN1CCN(Cc2ccc(F)cc2)C1=O)NCc1ccccc1Cl	-10
Cc1ccc(C(=O)NCCNC(=O)c2ccc(C)cc2)cc1	-292
COc1ccc(C)cc1N(CC(=O)Nc1c(C)n(C)n(-c2ccccc2)c1=O)S(C)(=O)=O	1
O=C1c2ccc([N+](=O)[O-])c3c([N+](=O)[O-])ccc(c23)C(=O)N1c1ccc(O)cc1	43*
Cc1ccc(-c2nc3cc(N=Cc4cccc([N+](=O)[O-])c4O)ccc3o2)cc1C	-60
O=C(Nc1cccnc1)c1cccnc1	0
Cc1ccc(C)c(Nc2c([N+](=O)[O-])ccc3nonc23)c1	-13
CCCc1ccc(O)c(N=Cc2cc(Br)cc(OCC)c2O)c1	-134
COc1ccc(CC(=O)NCC2(c3ccccc3)CCOCC2)cc1	-7
CCOC(=O)c1cc2c(=O)n3ccccc3nc2n(CC2CCCO2)c1=NC(=O)c1ccccc1 (stereo unspecified)	-6
CCOC(=O)C1=C(N)OC2=C(C(=O)CC(c3ccccc3)C2)C1c1ccc(O)c(OC)c1 (stereo unspecified)	9
Cc1cccc(C2C=C(c3ccc(Br)s3)Nc3nnnn32)c1 (stereo unspecified)	48*
Cc1cc(C)cc(-n2ccnc2SCC(=O)NC2CCCC2)c1	31*
Cc1ccc(N2C(=O)C3C4C=CC(O4)C3C2=O)c([N+](=O)[O-])c1 (stereo unspecified)	-5
c1nc(N2CCCCCC2)c2c3c(sc2n1)CCCCC3	-11
COc1ccccc1-n1nnnc1SCc1cc2c(cc1Br)OCO2	50*
CC1CCN(S(=O)(=O)N2CCC(C(=O)NCc3ccccn3)CC2)CC1	-4
COc1cc(Cl)c(C)cc1NC(=O)c1cc2c(-c3ccc(OC)c(OC)c3)nn(C)c2s1	-9
SMILES	14-3-3g Raf
CCOc1cc2[nH]c(=O)n(Cc3ccc(C(=O)NC4CCCCC4)cc3)c(=O)c2cc1OCC	-2
CCOc1ccc(C(=O)N2CC(=O)Nc3ccc(F)cc3C2c2ccccc2)cc1 (stereo unspecified)	-3
CCCCN(C)C(=O)c1c[nH]c2ccc(S(=O)(=O)N(C)c3ccccc3CC)cc2c1=O	-7
Cc1cccc(NC(=O)CCN2C(=S)NC(C)(C)CC2C)c1C (stereo unspecified)	4
CCc1nc(C)ccc1OCC(=O)O	74*!
Clc1ccc(Nc2c(-c3ccsc3)nc3ccc(Cl)cn23)cc1	-12
Cc1nc(N2CCN(c3ccc([N+](=O)[O-])cc3)CC2)c2c(C)c(C)sc2n1	0
O=C(NCc1cccnc1)c1cc2nc(-c3cccs3)cc(C(F)(F)Cl)n2n1	39*
CNc1ccc2nc3ccccc3[n+](CCO)c2c1	67*
COc1ccc2nc3sc(C(=O)N4CCN(c5ccc(Cl)cc5)CC4)cc3cc2c1	6
CC(C)(CN1CCN(C(c2ccccc2)c2ccccc2)CC1)NS(=O)(=O)c1ccc(Cl)cc1	0
Cc1nnc(C)n1N1C(=O)c2cccc3cccc(c23)C1=O	-6
Cc1ccc(C)c(Cn2c(CCNC(=O)Cc3ccccc3)nc3ccccc32)c1	-12
Cn1c(=O)c(=O)n(C)c2cc(S(=O)(=O)NC3CCCCCC3)ccc21	-2
O=C(Nc1ccc(Cl)cc1)c1sc(=S)n2c1[nH]c(=O)c1sccc12	-13
Cc1ccc(C2=CC(c3ccc(C)cc3)n3nnnc3N2)cc1 (stereo unspecified)	1
Cc1ccccc1N(C)S(=O)(=O)c1ccc2[nH]cc(C(=O)NCC3CCCO3)c(=O)c2c1 (stereo unspecified)	-6
COc1ccccc1N1CCN(C2CCN(C(=O)c3cccc(Cl)c3)CC2)CC1	-6
Cc1ccc(F)cc1NC(=O)c1sc2ncnc(N3CCC(C)CC3)c2c1C	4
COc1ccc(C2=NN(CC(=O)NC(C)(C)C)C(=O)CC2)cc1	-5
COC(=O)c1sc(NC(=O)C(F)(F)F)c(C(=O)OC)c1C	-8
CC(C)(C)C1CCc2c(sc(NC(=O)c3ccccc3Cl)c2C(=O)N2CCC(C(N)=O)CC2)C1 (stereo unspecified)	-7
Cc1ccc2cc3cc(C(=O)NCCCN4CCC(C)CC4)oc3nc2c1	6
Cc1ccc(C2CC(O)C(C)C(c3ccc(C)cc3)N2)cc1 (stereo unspecified)	-3
Oc1ccc2ccccc2c1/C=N/n1cnnc1	-8
SMILES	14-3-3g Raf
O=C(NCCCN1CCN(c2cccc(Cl)c2)CC1)c1cc(-c2ccncc2)nc2ccccc12	-8
COc1ccccc1-n1nnnc1SCc1ccccc1	-2
Cc1ccc(CSc2nnc3c(n2)OC(c2ccncc2)Nc2ccccc2-3)cc1 (stereo unspecified)	76*
Clc1ccccc1C1C=C(c2cccs2)Nc2nnnn21 (stereo unspecified)	-5
CN(C)c1ccc(N=Cc2nc(-c3ccccc3)oc2O)cc1	112*
O=C(c1cc2nc(-c3cccs3)cc(C(F)(F)Cl)n2n1)N1CCc2ccccc21	-9
COc1ccc(S(=O)(=O)c2cc(NS(=O)(=O)c3ccc(Cl)cc3)cc(C(C)C)c2O)cc1	-6
Cc1c(N)cccc1-c1nc2ccccc2s1	3
CCc1ccc(NS(=O)(=O)c2ccc3[nH]cc(C(=O)NCc4ccccn4)c(=O)c3c2)cc1	172*
CCc1ccc(NS(=O)(=O)c2ccc3[nH]cc(C(=O)NCc4ccc(C)cc4)c(=O)c3c2)cc1	-15
O=C(CN(Cc1ccccc1)S(=O)(=O)c1ccccc1)NCc1ccncc1	33*
CS(=O)(=O)Nc1ccc(C2=NN(S(C)(=O)=O)C(c3ccccc3F)C2)cc1 (stereo unspecified)	-228
C=CCN(c1ccccc1)S(=O)(=O)c1ccc2[nH]cc(C(=O)NCc3ccccn3)c(=O)c2c1	0
CC(C)Cc1ccc(C(C)c2nc3ccccc3[nH]2)cc1 (stereo unspecified)	-10
O=[N+]([O-])c1cc(Cc2ccccc2Cl)cc(C=Nc2ccc(N3CCOCC3)cc2)c1O	-81
O=C(O)c1ccc(Nc2ccc(Cl)cc2)c([N+](=O)[O-])c1	0
O=C(Nc1cccc(Cl)c1)c1ccc(F)c(S(=O)(=O)N2CCCc3ccccc32)c1	-8
Cc1cccc(OCC(=O)Nc2ccc(-c3nc4cc(C)cc(C)c4o3)cc2)c1	-106
COc1cccc(C(=O)c2c[nH]c3ccccc3c2=O)c1	-3
CC1CCN(S(=O)(=O)c2cc(C(=O)Nc3cccc(Cl)c3)ccc2F)CC1	-13
COc1ccc(NC(=O)C2(C)CC3c4ccccc4C2c2ccccc23)cc1 (stereo unspecified)	55*
N#CCc1nc(-c2ccc3c(c2)Cc2ccccc2-3)cs1	-97
Cc1cccc(C2Nc3ccccc3-c3nnc(SCc4ccccc4F)nc3O2)n1 (stereo unspecified)	22
O=C(Nc1cccc(N=Cc2c(O)ccc3cc([N+](=O)[O-])ccc23)c1)c1ccccc1	32*
CCn1c2ccccc2c2nc3cc4ccccc4cc3nc21	116*
C=CCSc1nnc2c(n1)OC(c1cccc(F)c1)Nc1ccccc1-2 (stereo unspecified)	-98
COCCNC(=O)c1nn2c(c1Br)NC(c1ccc(Br)o1)CC2C(F)(F)F (stereo unspecified)	-32

Assay outcomes deposited in PubChem BioAssay by Emory University Molecular Libraries Screening Center.
